The list is a sample of the results.
aSyn 5UTR act = Activators working through SNCA 5'UTR binding (MLPCN). alpha-synuclein 5'UTR reporter, activators screen. activity score, % (tested at 7.5 µM), hits read low. 300,000 tested, 7.1% active. AID 1814; in the data active means activity score below about -60%
Starred values were filed as active, the others as inactive.

Results for O=C1N=C(N2CCCCC2)S/C1=C/C1=Cc2ccccc2OC1 ?
aSyn 5UTR act: -102.8*

Results for COc1ccc(-n2nnnc2-c2cccc(OC)c2)cc1 ?
aSyn 5UTR act: 64.3

Results for COC(=O)c1sc2nc3c(cc2c1N)C(=O)CC(C)(C)C3 ?
aSyn 5UTR act: -69.4*

What do the screens show for `CN(C)c1ccc(/C=N/N=C/c2ccccc2O)cc1`?
aSyn 5UTR act: -171.1*

What do the screens show for `Cc1ccc2nc3c(nc2c1)-c1ccccc1C3=O`?
aSyn 5UTR act: -64.5*

How did Cc1ccc(C(=O)c2cc3ccccc3o2)cc1C do in these assays?
aSyn 5UTR act: -67.8*

Results for Cc1ccccc1C(=O)N/N=C/c1ccc([N+](=O)[O-])s1 ?
aSyn 5UTR act: 93.4

Results for O=C(O)c1ccc(N/N=C/c2cn(Cc3ccc(F)cc3)c3ccccc23)cc1 ?
aSyn 5UTR act: -68.9*

What do the screens show for `O=C(Nc1nc(-c2ccccn2)cs1)c1ccc(Cl)s1`?
aSyn 5UTR act: 67.7

What do the screens show for `c1ccc2c(c1)NC1(CCCCCC1)n1c-2nc2ccccc21`?
aSyn 5UTR act: -142.2*

What do the screens show for `CC(=O)c1sc(NC(=O)c2ccc(F)cc2)nc1-c1ccccc1`?
aSyn 5UTR act: -95.0*

How did COc1ccc(C(=O)Nc2cccc([N+](=O)[O-])c2)cc1Br do in these assays?
aSyn 5UTR act: -85.0*

What do the screens show for `COc1ccc(-c2cc3ccc(OCC(N)=O)cc3oc2=O)cc1OC`?
aSyn 5UTR act: -65.1*

How did O=c1[nH]c2ccccc2nc1/C=C/c1ccc(F)cc1 do in these assays?
aSyn 5UTR act: -139.0*

Results for CCC(=O)NC(c1ccccc1)c1nc2ccccc2[nH]1 (stereo unspecified) ?
aSyn 5UTR act: -79.1*

Results for COc1ccc(C(=O)NCc2cc3ccccc3n2C)cc1 ?
aSyn 5UTR act: -92.4*

What do the screens show for `COc1ccc(-c2coc3cc(O)ccc3c2=O)cc1`?
aSyn 5UTR act: -134.4*

What do the screens show for `O=c1cc(N2CCN(c3ccc(F)cc3)CC2)[nH]c(=O)n1C1CCCCC1`?
aSyn 5UTR act: -107.3*

How did Cc1cc2oc(=O)cc(CN(C)Cc3ccccc3F)c2cc1Cl do in these assays?
aSyn 5UTR act: -79.6*

What do the screens show for `NS(=O)(=O)c1cc(C(=O)Nc2ccc3c(c2)CCC3)ccc1Cl`?
aSyn 5UTR act: -153.3*

Results for O=C(/C=C/c1ccc(F)cc1)NCCC1=CCCCC1 ?
aSyn 5UTR act: -105.3*

What do the screens show for `COc1ccc(OCCn2cnc3ccccc32)cc1`?
aSyn 5UTR act: -70.1*

What do the screens show for `COc1cccc(/C=N/Nc2ncnc3c2ncn3Cc2ccccc2)c1O`?
aSyn 5UTR act: 101.9

Results for COc1ccc(C(=O)N=C2CCC(C#N)=C3c4cc(OC)c(OC)cc4CCN23)cc1 ?
aSyn 5UTR act: 54.6

Results for O=C(NC(=S)Nc1ccc(N2CCOCC2)cc1)c1ccccc1 ?
aSyn 5UTR act: -147.5*

What do the screens show for `COc1cccc(OCc2cc(C(=O)NCc3ccccn3)no2)c1`?
aSyn 5UTR act: -128.2*

What do the screens show for `C/C(=N\NC(=O)COc1ccc(C(C)(C)C)cc1)c1ccc(-n2ccnc2)cc1`?
aSyn 5UTR act: -132.7*

Results for COc1cc2cc(C#N)c(SCC(=O)N3CCOCC3)nc2cc1OC ?
aSyn 5UTR act: -74.4*

Results for O=C(Nc1ccc2oc(-c3ccncc3)nc2c1)c1cccs1 ?
aSyn 5UTR act: -113.6*

Results for Cc1cccc(-n2c(=S)[nH]c3c(oc4ccccc43)c2=O)c1 ?
aSyn 5UTR act: -87.9*

How did Cc1cccnc1Nc1nc(-c2ccc(F)cc2)cs1 do in these assays?
aSyn 5UTR act: -226.2*

How did Cc1c(C(=O)Nc2nnc(C(F)(F)F)s2)oc2ccccc12 do in these assays?
aSyn 5UTR act: -235.7*

Results for O=C(NC(=S)Nc1ncccn1)c1ccccc1Cl ?
aSyn 5UTR act: -181.2*

What do the screens show for `c1ccc(Cc2nc(-c3ccccn3)no2)cc1`?
aSyn 5UTR act: -98.2*

What do the screens show for `Cc1ccc(C(=O)NCCCc2ccccc2)c(Cl)c1`?
aSyn 5UTR act: -100.2*

Results for CC(=O)Nc1ccc(/C=N/Nc2nc3ccccc3[nH]2)cc1 ?
aSyn 5UTR act: -101.2*

How did O=C(Nc1ccccc1)Nc1cccc(Cl)c1Cl do in these assays?
aSyn 5UTR act: -237.2*

How did COc1ccc(C(=O)Nc2nc(-c3cccs3)c(NC(C)=O)s2)cc1 do in these assays?
aSyn 5UTR act: -83.4*

What do the screens show for `Cc1ccc(NC(=O)c2ccc(NCCN)c([N+](=O)[O-])c2)cc1Cl`?
aSyn 5UTR act: -85.1*

What do the screens show for `COc1cc(C(=O)N/N=C/c2ccc3c(c2)c2ccccc2n3C)ccc1O`?
aSyn 5UTR act: -117.0*

How did N=c1oc2cc(O)ccc2cc1C(=O)Nc1ccc(Br)cc1 do in these assays?
aSyn 5UTR act: -172.1*

Results for COc1ccc2nc(C)cc(Nc3ccc(N4CCN(C)CC4)cc3)c2c1 ?
aSyn 5UTR act: -87.2*

How did COc1ccc(S(=O)(=O)Nc2ccccc2OC)cc1NC(=O)c1cc2ccccc2oc1=O do in these assays?
aSyn 5UTR act: -158.9*

Results for O=C1N=C(N2CCCCC2)SC1=C1CCCC1 ?
aSyn 5UTR act: -81.1*
